This passage reports NF-kB reporter, IRF reporter and viability score results from the supplement of paper PMC10646978.

Molecules are shown by their SMILES. ± gives the standard deviation.

What all share (settings): modulator concentration 10 µM
The subject of assay [1] is RAW-Dual (murine macrophage reporter line). The assay can be described thus: NF-kB reporter (SEAP) activity fold change vs agonist alone; higher = enhanced NF-kB activity. In a few lines:
(§1)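 Compound reached 10 μM final in each well by pin transfer, onto RAW-Dual murine macrophage reporter cells seeded at 50 000 per well in 384-well plates. After 1 hour at 37 °C, the cells were stimulated overnight with a PRR agonist. SEAP in the supernatant was read with QUANTI-Blue at 620 nm absorbance for NF-κB, and Lucia luciferase was read with QUANTI-Luc luminescence for IRF. Each signal was turned into fold change against the mean agonist-only control on the same plate, and two replicate plates were averaged with propagated errors.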

Assay [2] shares this test system. Description: IRF reporter (Lucia luciferase) activity fold change vs agonist alone; higher = enhanced IRF activity. The essentials:
as §1

The test system is the same in assay [3]. Description: viability score (confluency relative to resting cells, overnight) (fraction); higher = more viable, active = viable (0.7 or more). The essentials:
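A compound met the cutoff when both of two confluency masks exceeded 70% of resting cells. Those masks were made with IncuCyte software from IncuCyte images of RAW-Dual macrophages treated overnight at 10 μM final. This is the basis of the viability score, which is confluency relative to resting cells.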

The mark [4] stands for this setting: agonist: CpG ODN 1826 0.5 ug/mL.

Regarding `Cc1ccccc1CNC(=O)CN(c1cccc(C(F)(F)F)c1)S(C)(=O)=O`, the NF-kB reporter came out at 1.11 ± 0.097 in assay [1] (setting [4]), 1.07 ± 0.11 in assay [1] (agonist: LPS 0.1 ug/mL) and 1.03 ± 0.041 in assay [1] (agonist: MPLA […]). Further, the IRF reporter came out at 0.956 ± 0.095 in assay [2] (agonist: 3'3'-cGAMP 10 ug/mL), 1.11 ± 0.13 in assay [2] (agonist: LPS 0.1 ug/mL) and 1.03 ± 0.24 in assay [2] (agonist: MPLA […]). In addition, the viability score in assay [3] was 1 (active).
In the case of `FC(F)(F)c1nnc2ccc(NC3CCN(c4ncnc5c4CCCC5)CC3)nn12`, the NF-kB reporter in assay [1] (setting [4]) is 1.19 ± 0.096; in assay [1] (agonist: LPS 0.1 ug/mL), 1.52 ± 0.13; in assay [1] (agonist: MPLA […]), 1.79 ± 0.13. In addition, the IRF reporter in assay [2] (agonist: 3'3'-cGAMP 10 ug/mL) was found to be 1.17 ± 0.086; in assay [2] (agonist: LPS 0.1 ug/mL), 1.46 ± 0.091; in assay [2] (agonist: MPLA […]), 1.4 ± 0.18. In assay [3], the viability score was 0.972 (active).
Turning to `C=CCn1c(SCC(=O)NCCN2CCOCC2)nc2sc3c(c2c1=O)CCC3`, the NF-kB reporter in assay [1] (setting [4]) stood at 0.99 ± 0.079; in assay [1] (agonist: LPS 0.1 ug/mL), 1.05 ± 0.069; in assay [1] (agonist: MPLA […]) it was 0.852 ± 0.068. Further, the IRF reporter in assay [2] (agonist: 3'3'-cGAMP 10 ug/mL) was 1.02 ± 0.081; in assay [2] (agonist: LPS 0.1 ug/mL), 1.48 ± 0.11; in assay [2] (agonist: MPLA […]), 0.984 ± 0.083. Moreover, the viability score in assay [3] is 1.01 (active).
On to `COC(=O)C1=C(C)NC(=O)CC1c1c(F)cccc1Cl` (stereo unspecified), for which the NF-kB reporter in assay [1] (setting [4]) is 0.986 ± 0.083; in assay [1] (agonist: LPS 0.1 ug/mL) it was 0.993 ± 0.087; in assay [1] (agonist: MPLA […]), 0.975 ± 0.041. Moreover, the IRF reporter in assay [2] (agonist: 3'3'-cGAMP 10 ug/mL) worked out at 0.87 ± 0.032; in assay [2] (agonist: LPS 0.1 ug/mL) it was 1.03 ± 0.091; in assay [2] (agonist: MPLA […]) it was 1.06 ± 0.14. For the same compound, the viability score in assay [3] was 0.995 (active).
With `CCOc1ccc(NC(=O)CC2Nc3cccc4cccc(c34)NC2=O)cc1` (stereo unspecified), the NF-kB reporter came to 0.91 ± 0.066 in assay [1] (setting [4]), 1.01 ± 0.067 in assay [1] (agonist: LPS 0.1 ug/mL) and 0.926 ± 0.077 in assay [1] (agonist: MPLA […]). The IRF reporter in assay [2] (agonist: 3'3'-cGAMP 10 ug/mL) was 0.884 ± 0.049; in assay [2] (agonist: LPS 0.1 ug/mL) it was 1.31 ± 0.083; in assay [2] (agonist: MPLA […]), 1.25 ± 0.34. In addition, the viability score in assay [3] is 0.926 (active).
On to `COc1ccccc1NS(=O)(=O)c1cc2c3c(c1)CC(=O)N3CCC2`, for which the NF-kB reporter in assay [1] (setting [4]) was 0.967 ± 0.088; in assay [1] (agonist: LPS 0.1 ug/mL), 1.03 ± 0.096; in assay [1] (agonist: MPLA […]), 1.07 ± 0.071. Also, the figures for the IRF reporter in assay [2] (agonist: 3'3'-cGAMP 10 ug/mL), in assay [2] (agonist: LPS 0.1 ug/mL) and in assay [2] (agonist: MPLA […]) were 0.992 ± 0.035, 1.09 ± 0.15 and 0.871 ± 0.11, respectively. Moreover, the viability score in assay [3] was 1.01 (active).
`CCCCc1oc2ccccc2c1C(=O)c1cc(I)c(OCCN(CC)CC)c(I)c1` [Prestw-409]: the values for the NF-kB reporter in assay [1] (setting [4]), in assay [1] (agonist: LPS 0.1 ug/mL) and in assay [1] (agonist: MPLA […]) were 0.41 ± 0.08, 0.977 ± 0.075 and 1.15 ± 0.11, respectively. In addition, the IRF reporter in assay [2] (agonist: 3'3'-cGAMP 10 ug/mL) turned out to be 0.574 ± 0.025; in assay [2] (agonist: LPS 0.1 ug/mL), 1.32 ± 0.2; in assay [2] (agonist: MPLA […]), 1.51 ± 0.29. The viability score in assay [3] is 1.04 (active).
`O=C(c1ccc(Cl)cc1)N(c1ccccc1)C1C=CS(=O)(=O)C1` (stereo unspecified): the NF-kB reporter in assay [1] (setting [4]) was determined as 0.99 ± 0.056; in assay [1] (agonist: LPS 0.1 ug/mL), 0.83 ± 0.051; in assay [1] (agonist: MPLA […]), 0.823 ± 0.049. Moreover, the IRF reporter in assay [2] (agonist: 3'3'-cGAMP 10 ug/mL) was 0.814 ± 0.031; in assay [2] (agonist: LPS 0.1 ug/mL), 1.1 ± 0.14; in assay [2] (agonist: MPLA […]) it was 1.08 ± 0.2. Moreover, the viability score in assay [3] was 0.981 (active).
For the compound `Cc1nc(-c2ccc(OCC(C)C)c(C#N)c2)sc1C(=O)O`, the NF-kB reporter in assay [1] (setting [4]) was 0.891 ± 0.14; in assay [1] (agonist: LPS 0.1 ug/mL), 0.957 ± 0.34; in assay [1] (agonist: MPLA […]), 1.02 ± 0.065. Also, the IRF reporter was 0.883 ± 0.048 in assay [2] (agonist: 3'3'-cGAMP 10 ug/mL), 0.973 ± 0.3 in assay [2] (agonist: LPS 0.1 ug/mL) and 1.06 ± 0.22 in assay [2] (agonist: MPLA […]). For the same compound, the viability score in assay [3] was 1 (active).
Regarding `O=[N+]([O-])c1ccccc1S(=O)(=O)N1CCCC1`, the NF-kB reporter in assay [1] (setting [4]) came to 0.974 ± 0.11; in assay [1] (agonist: LPS 0.1 ug/mL) it was 1.06 ± 0.065; in assay [1] (agonist: MPLA […]), 0.907 ± 0.055. Also, the IRF reporter in assay [2] (agonist: 3'3'-cGAMP 10 ug/mL) is 0.921 ± 0.042; in assay [2] (agonist: LPS 0.1 ug/mL), 1.34 ± 0.087; in assay [2] (agonist: MPLA […]), 1.23 ± 0.25. For the same compound, the viability score in assay [3] is 1.01 (active).
For `O.S=c1nc[nH]c2nc[nH]c12`, the figures for the NF-kB reporter in assay [1] (setting [4]), in assay [1] (agonist: LPS 0.1 ug/mL) and in assay [1] (agonist: MPLA […]) were 0.844 ± 0.037, 0.902 ± 0.1 and 0.989 ± 0.11, respectively. Also, the IRF reporter in assay [2] (agonist: 3'3'-cGAMP 10 ug/mL) came to 0.768 ± 0.035; in assay [2] (agonist: LPS 0.1 ug/mL) it was 1.23 ± 0.28; in assay [2] (agonist: MPLA […]), 1.36 ± 0.57. The viability score in assay [3] is 0.994 (active).
As for `COc1cc(Cl)c(C)cc1NC(=O)c1ccccc1Cl`, the NF-kB reporter in assay [1] (setting [4]) was 0.906 ± 0.26; in assay [1] (agonist: LPS 0.1 ug/mL), 1.11 ± 0.062; in assay [1] (agonist: MPLA […]), 1.4 ± 0.22. For the same compound, the IRF reporter in assay [2] (agonist: 3'3'-cGAMP 10 ug/mL) was found to be 0.914 ± 0.042; in assay [2] (agonist: LPS 0.1 ug/mL), 0.991 ± 0.15; in assay [2] (agonist: MPLA […]), 1.1 ± 0.12. Moreover, the viability score in assay [3] is 0.981 (active).
For `Cc1cccc(CSc2nn3c(=O)c(C)nnc3s2)c1`, the NF-kB reporter in assay [1] (setting [4]) turned out to be 1.06 ± 0.086; in assay [1] (agonist: LPS 0.1 ug/mL) it was 0.937 ± 0.1; in assay [1] (agonist: MPLA […]), 0.907 ± 0.085. The figures for the IRF reporter in assay [2] (agonist: 3'3'-cGAMP 10 ug/mL), in assay [2] (agonist: LPS 0.1 ug/mL) and in assay [2] (agonist: MPLA […]) were 0.925 ± 0.031, 1.25 ± 0.2 and 1.26 ± 0.25, respectively. Moreover, the viability score in assay [3] is 1.01 (active).
